Efflux pump mplx = inhibitors of Candida efflux pumps in yeast, primary screen, S. cerevisiae, Nile Red, multiplex; 330,000 compounds, 0.44% hits; inhibition, % at 10 µM; AID 485275, 2010; S. cerevisiae Candida pump triplex;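 active means plate passing quality check with inhibition over a set limit, or well fluorescence over plate mean plus 4 SD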;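 further: Nile Red retained in pooled yeast measured as flow cytometry median fluorescence; 0% = buffer negative control and 100% = Enniatin B positive control; higher means more Nile Red kept so more efflux inhibition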
KCC2 mod = KCC2 cotransporter modulators, thallium flux, primary screen, cell-based, HEK293 KCC2, FluoZin-2 fluorescence, MLSMR; Solute carrier family 12 member 5 (Homo sapiens), Q9H2X9; KCC2 cells, thallium flux FluoZin-2 fluorescence; B-score of Tl+ flux slope (higher = more flux/activation; lower = inhibition) at 10 µM; 190,000 compounds, 2.2% hits;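 active means thallium flux slope and its plate-corrected score both differing from the plate sample mean at a set confidence after two filtering rounds, in either direction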;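 further: slope of fluorescence scaled to starting intensity during 10 to 20 s after thallium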
H9c2 protect = cardioprotection against H2O2-induced cell death, primary screen, uHTS, H9c2 cells, ATPLite luminescence; protection from H2O2 cell death, % at 20 µM; 360,000 compounds, 0.63% hits; H9c2 cardiomyocytes, H2O2 injury protection, 2 h; AID 588492, 2011;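 active means compounds giving at least 50% protection of heart cells from peroxide-induced death in the single-dose screen, raw or plate-pattern-corrected value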;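 further: 0% = DMSO wells with peroxide and 100% = DMSO wells without peroxide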
Calb FLC = C. albicans growth inhibition with fluconazole, primary screen, CaCi-2 strain, Alamar Blue fluorescence | C. albicans CaCi-2 (fluconazole-resistant clinical isolate) + fluconazole, 48 h | growth inhibition, % (test concentration not listed) | 300,000 compounds, 0.57% hits | AID 1979, 2009;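 active means growth inhibition above about 58% in most replicates, limit read from the data, passing the limit was not always enough; inconclusive means exactly half the replicates above a set limit; inactive means most replicates below a set limit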;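 further: all wells also contain fluconazole at 8 µg/ml as a sub-toxic cotreatment; 0% = median of DMSO wells and 100% = median of geldanamycin control wells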
PHOSPHO1 block = PubChem AID 1565 | Phosphoethanolamine/phosphocholine phosphatase (Homo sapiens), Q8TCT1 | recombinant PHOSPHO1, absorbance phosphatase assay | inhibition, % at 13.3 µM | 290,000 compounds, 1.1% hits; in the data active means inhibition above about 60%
Target sequence (Q8TCT1 whole entry, looked up): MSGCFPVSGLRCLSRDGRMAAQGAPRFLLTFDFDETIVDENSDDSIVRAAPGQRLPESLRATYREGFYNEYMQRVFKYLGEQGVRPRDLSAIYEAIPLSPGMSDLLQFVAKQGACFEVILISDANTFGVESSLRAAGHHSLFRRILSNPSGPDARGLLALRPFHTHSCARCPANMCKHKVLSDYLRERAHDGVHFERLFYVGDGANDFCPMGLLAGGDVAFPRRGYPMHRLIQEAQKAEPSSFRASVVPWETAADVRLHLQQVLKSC
KCC2 secondary = KCC2 modulators in sodium-free buffer, confirmation, cell-based, HEK293 KCC2, thallium flux, secondary assay; shares compounds with KCC2 mod; FluoZin2 fluorescence; stronger effect = higher value; normalised thallium flux (F/F0 slope) at 10 µM; 3,700 compounds, 15% hits; AID 1713, 2009;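 active means thallium flux slope above the same plate's solvent-only control mean plus 3 SD; inconclusive means the two replicate wells disagree; inactive means no significant difference from solvent-only control wells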
KCC2 bumet counter = thallium flux persisting under bumetanide in KCC2 cells, confirmation, counter-screen for KCC2 modulator project, cell-based, HEK293 KCC2, FluoZin2, secondary assay 3; shares compounds with KCC2 mod; HEK293-KCC2 + bumetanide/ouabain; stronger effect = higher value; normalized thallium flux at 10 µM; 3,700 compounds, 49% hits; AID 1714, 2009;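 active means thallium entry rate above the same plate's blocked-transporter control wells by more than 3 SD; inconclusive means the two repeat wells disagree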;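 further: raw slope of fluorescence over initial fluorescence between 10 and 20 s after thallium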
KCC2 sec2 = KCC2 modulators without ouabain present, confirmation, cell-based, HEK293 KCC2, thallium flux, FluoZin2, secondary assay 2; shares compounds with KCC2 mod; thallium flux FluoZin2 fluorescence; actives lie on both sides; F/F0 rise rate, 10–20 s post-thallium; normalized thallium flux at 10 µM; 3,700 compounds, 23% hits;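 active means thallium flux slope more than 3 SD above or below the plate's solvent-only control mean, mostly below; inconclusive means the two repeat wells disagreed; inactive means no significant shift from solvent-only controls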;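 further: raw slope with 0.1% DMSO as baseline and bumetanide as block control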
HEK counter1 = thallium flux modulation in parental HEK cells, confirmation, counter-screen for KCC2 modulator project, cell-based, counterscreen 1. AID 1716, 2009. 3,700 compounds, 46% hits. HEK293 parental cells, thallium flux FluoZin2, ouabain; baseline-ratio fluorescence slope, 10–20 s after thallium. thallium flux rate (normalised fluorescence) at 10 µM. shares compounds with KCC2 mod;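 active means thallium flux rate significantly above the same plate's solvent-only control wells, beyond their mean plus 3 SD; inconclusive means the two replicate wells gave conflicting results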
KCC2 ouabain = KCC2 inhibitors and activators, ouabain retest, confirmation, HEK-KCC2 cells | shares compounds with KCC2 mod | 3,700 compounds, 48% hits | raw Tl+ flux slope (below DMSO = inhibition, above = activation) at 10 µM | AID 1717, 2009 | HEK293-KCC2, thallium flux FluoZin2 fluorescence; bidirectional: low = inhibitor, high = activator;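 active means thallium flux slope beyond 3 SD from same-plate DMSO control mean in most replicates, usually higher, sometimes lower; inconclusive means repeat tests gave conflicting results; inactive means no significant difference from controls in most replicates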;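 further: slope of initial-normalized fluorescence between seconds 10 and 20 after thallium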
HEK293 Tl flux2 = native HEK Tl+ uptake effects, second counter-screen – HEK cells, counterscreen 2, counter-screen for KCC2 modulator project, confirmation; 3,700 compounds, 33% hits; thallium flux slope at 10 µM; HEK293 parental, thallium flux FluoZin-2 fluorescence slope; shares compounds with KCC2 mod;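 active means thallium flux slope above the same plate's solvent-control mean plus 3 SD in both duplicate wells; inconclusive means duplicate wells that disagreed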;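 further: run without ouabain in cells lacking the KCC2 cotransporter; slope of fluorescence scaled to its starting value between 10 and 20 s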
An asterisk follows results filed as active; ? = inconclusive; . = no result shown. In the library only some 3.3% were active in any assay of this set; here they are far more common.

SMILES | Efflux pump mplx | KCC2 mod | H9c2 protect | Calb FLC | PHOSPHO1 block | KCC2 secondary | KCC2 bumet counter | KCC2 sec2 | HEK counter1 | KCC2 ouabain | HEK293 Tl flux2
Cc1cc(CN(C)C(=O)CC2C(=O)NCCN2Cc2c(F)cccc2Cl)on1 (centres undefined) | 0 | 7.9* | 5 | -5 | 8 | 0.016 | 0.0048 | 0.028 | 0.0076 | 0.016 | 0.01
O=C(NC1CC(=O)N(c2cccc(F)c2)C1)N1CCN(C(=O)c2ccco2)CC1 (centres undefined) | 0 | . | -3 | 0 | . | . | . | . | . | . | .
COc1ccc(S(=O)(=O)Nc2ccccc2C(=O)Nc2nc(-c3ccc(F)cc3)cs2)cc1OC | 0 | -6.2* | -28 | 23 | 4 | 0.006* | 0.0057 | 0.03 | ? | 0.012* | 0.01
Cn1c(COc2ccccc2)nnc1SCCN1CCOCC1 | 0 | -0.84 | 1 | -9 | 35 | . | . | . | . | . | .
O=C(NC(=S)Nc1cccc(F)c1)c1cccc([N+](=O)[O-])c1 | 1 | 151* | -8 | -9 | -15 | 0.031* | 0.15* | ? | 0.071* | 0.085* | 0.019*
COc1cc(CNC(C)(C)CO)cc(Br)c1OCc1ccc(Cl)cc1Cl | -19 | . | -22 | -1 | -7 | . | . | . | . | . | .
Cc1nc(=S)c2c([nH]1)-c1ccccc1CC21CCCCC1 | 0 | 77* | 22 | -2 | 48 | 0.02* | 0.1* | 0.03 | 0.04* | 0.068* | 0.011*
O=C(CSCc1ccc(Cl)cc1)Nc1cc([N+](=O)[O-])ccc1O | 1 | -3.4* | -25 | 91* | 41 | 0.0056 | 0.004 | 0.022* | 0.0062* | 0.014* | 0.0083*
CC(C)c1ccc(OCC(=O)Nc2cccc(C(=O)Nc3ccccc3C(=O)O)c2)cc1 | 0 | -5* | -6 | 76* | 21 | 0.0082 | 0.0055 | 0.033 | 0.0057* | 0.016* | 0.0097
Cc1ccc(S(=O)(=O)Oc2ccc(N3C(=O)C4C5CCC(C5)C4C3=O)cc2)cc1 (centres undefined) | 0 | 0.3 | -17 | 1 | 38 | . | . | . | . | . | .
Cc1nc(SC2CC(=O)N(c3ccccc3)C2=O)nc2c1CCCC2 (centres undefined) | 1 | . | 4 | 19 | -32 | 0.0062 | 0.0038 | 0.026* | ? | 0.016* | 0.01
CC(Sc1nc2cc([N+](=O)[O-])ccc2n1-c1ccc(F)cc1)C(=O)NCc1ccc2c(c1)OCO2 (centres undefined) | 0 | 10* | 17 | -5 | -25 | 0.0092 | 0.015* | 0.034 | 0.013* | 0.027 | 0.012*
O=c1c2ccccc2[nH]c(=S)n1Cc1cccs1 | 0 | 26* | 9 | ? | -9 | ? | 0.048* | 0.029 | 0.017* | 0.041* | 0.012*
CC(NCc1ccc(F)cc1)C(=O)Nc1cc(S(=O)(=O)N2CCCCC2)ccc1Cl (centres undefined) | 0 | -4.7* | -27 | -23 | 8 | 0.01 | 0.008* | ? | 0.0064 | 0.016* | 0.01
CCOC(=O)C1=C(C)OC(N)=C(C#N)C1c1ccsc1 (centres undefined) | 0 | 0.35 | 3 | -7 | 6 | . | . | . | . | . | .
COc1ccc(NC(=O)c2nc3nc(C)cc(C(F)F)n3n2)cc1OC | 0 | -2.8 | -13 | 0 | 22 | . | . | . | . | . | .
Cc1nn(-c2ccc(F)cc2)c(C)c1NS(=O)(=O)c1ccc2ccccc2c1 | 0 | -7.2* | -14 | 17 | 14 | 0.0053 | ? | 0.022* | 0.007 | ? | 0.011
O=c1c2c(nc3nc(NCc4ccccc4Cl)[nH]n13)CCC2 | 0 | -0.5 | . | 7 | 20 | . | . | . | . | . | .
COc1ccccc1NC(=O)c1oc2ccc(C)cc2c1C | 0 | -4.7* | -19 | 0 | -8 | 0.0059 | 0.0053 | 0.031 | 0.0081 | 0.019 | 0.012
CN(C(=O)CSc1nc2cc([N+](=O)[O-])ccc2n1-c1ccc(F)cc1)C1CCS(=O)(=O)C1 (centres undefined) | 0 | 4.9* | 0 | 30 | -14 | 0.0097 | 0.023* | 0.032 | 0.014* | ? | 0.011*
S=c1nccc(-c2ccc3c(c2)CCO3)[nH]1 | 0 | 4.6* | 0 | 1 | -88 | 0.019 | 0.011* | 0.033 | 0.013* | 0.021* | 0.016*
COCCNC(=S)N1CCC(Cc2ccccc2)CC1 | 0 | -4.2* | -1 | -27 | 14 | 0.0078 | 0.0061 | 0.032 | 0.0039 | 0.015* | 0.011
CC(C)(C)C(=O)NC(=S)N1CCc2ccccc21 | 0 | 22* | -9 | 3 | -1 | 0.024* | 0.1* | 0.052* | ? | 0.066* | 0.037*
CN1CCN([C@@H]2CS(=O)(=O)N[C@H]2COCc2ccccc2)CC1 | . | . | 3 | . | . | . | . | . | . | . | .
O=C(O)/C=C/c1ccccc1Oc1ccc(Cl)cc1Cl | 0 | -6.6* | -3 | 63 | 11 | 0.0051 | 0.006* | 0.021* | 0.0068 | ? | 0.01
SMILES | Efflux pump mplx | KCC2 mod | H9c2 protect | Calb FLC | PHOSPHO1 block | KCC2 secondary | KCC2 bumet counter | KCC2 sec2 | HEK counter1 | KCC2 ouabain | HEK293 Tl flux2
Cc1nc(CC(=O)Nc2nccs2)cs1 | 0 | . | 6 | 6 | 50 | . | . | . | . | . | .
COc1ccccc1Cn1c(=S)[nH]c2cc(C(=O)N3CCN(c4ccccc4OC)CC3)ccc2c1=O | 0 | . | 0 | -3 | 23 | . | . | . | . | . | .
C[N+](C)(C)CCCCCCC(=O)/C=N/O | 0 | 0.44 | 4 | -4 | 2 | . | . | . | . | . | .
CCC(Cc1ccccc1)n1c(=S)[nH]c2ccccc2c1=O (centres undefined) | 0 | 50* | 7 | -38 | 9 | 0.019* | 0.15* | 0.035 | 0.059* | 0.088* | 0.017*
Cn1cc(C(=O)C(=O)N2CCCc3ccccc32)c2ccccc21 | 0 | -4.4* | 12 | 8 | 4 | 0.017 | 0.0051 | 0.024* | 0.0066 | 0.013 | 0.0094
CC(/C=N/n1c(-c2cc(C)[nH]n2)n[nH]c1=S)=C\c1ccccc1 | 0 | -4.4* | 0 | 31 | 47 | 0.0095 | 0.0065 | 0.033 | ? | 0.019 | 0.011
COc1ccc(N2C(=O)/C(=C/c3cccs3)NC2=S)cc1 | 0 | 8.7* | -4 | -3 | 75* | 0.013* | 0.022* | 0.035 | 0.024* | 0.032* | 0.011*

High-throughput results (PubChem)
